Screening data as filed in PubChem BioAssay.
This is a sample that favours compounds with a hit; in the whole collection about 2.9% have one here.
PTAP TSG101 blk – qHTS Assay for Iinhibitors of HIV-1 Budding by Blocking the Interaction of PTAP/TSG101; 340,000 tested, under 10 active; Tumor susceptibility gene 101 protein (Homo sapiens), Q99816; Fluorescence polarization, FITC-PTAP peptide / Tsg101 binding; Potency, µM (series often up to 115 µM), inactives show at the top dose activity change, negative = inhibition, most hits filed as inhibitors; active = well fitted inhibition curve with a large enough effect in the main read-out, with a control signal flat, not every such curve was filed as active; inconclusive = small, poorly fitted or top-dose-only effect, or effect the other way, or a change in a side signal; inactive = no such curve, though single readings can be large or run the other way; also: potency is read from the fitted curve at half-maximal effect; % of control where 0% means no effect
Target sequence (Q99816 whole entry, looked up): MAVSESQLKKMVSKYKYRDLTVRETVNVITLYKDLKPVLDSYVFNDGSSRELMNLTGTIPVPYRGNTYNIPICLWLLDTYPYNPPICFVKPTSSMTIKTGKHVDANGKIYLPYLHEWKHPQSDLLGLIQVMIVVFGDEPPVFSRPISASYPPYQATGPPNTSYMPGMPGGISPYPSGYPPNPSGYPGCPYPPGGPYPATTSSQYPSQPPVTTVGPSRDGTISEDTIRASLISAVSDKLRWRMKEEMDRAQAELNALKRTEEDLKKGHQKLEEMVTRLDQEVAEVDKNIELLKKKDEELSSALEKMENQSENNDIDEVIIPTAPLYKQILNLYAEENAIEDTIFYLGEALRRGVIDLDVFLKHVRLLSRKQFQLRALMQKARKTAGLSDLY
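Fluorescence anisotropy tracks displacement of a FITC-tagged PTAP peptide (50 nM) from the Tsg101 binding domain (10 uM), following a 20 min room-temperature incubation at pH 7.5.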
Rango dissoc inh – qHTS Assay for Inhibitors of RanGTP induced Rango (Ran-regulated importin-beta cargo) - Importin beta complex dissociation; Snurportin-1 (Homo sapiens) + GTP-binding nuclear protein Ran (Homo sapiens) + Importin …; Biochemical FRET Rango-importin beta, RanGTP-induced dissociation; Potency, µM (series often up to 46.1 µM), for inactives: top-dose activity change, negative = inhibition; 340,000 compounds, 0.071% hits; AID 540253, 2011; also: potency is read from the fitted curve at half-maximal effect; % of control where 0% means no effect; nearly all actives have a fitted effect of over 45% in size
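Rango/importin beta premix (0.1/0.25 uM final), PBS + 1 mM DTT + 0.02% Tween-20 + 0.1% BSA; cpd 5 min RT; FRET pre-read; + RanGTP-RCC1 (0.6 uM Ran, 2 mM GTP, 0.2 uM RCC1); 45 min RT; FRET post-read, ex 430, em 486/530 nm.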
DRD3 antagonist – qHTS of D3 Dopamine Receptor Antagonist: qHTS. D3R cells, DiscoveRx beta-arrestin luminescence, antagonist mode; active compounds read low. max response, negative = inhibition, %. 360,000 compounds, 2.5% hits; in the data active = max response below about -50%; inconclusive = no clear call, values can overlap the other calls; also: % is scaled to controls: 0 for no effect and ±100 for the full control effect
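Cells plated overnight at 1500 cells/well, then exposed to library compounds with dopamine controls for 90 minutes at 37 degrees C. DiscoveRx reagent added for 30–60 minutes at room temperature; luminescence read, quantitative HTS format.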
MmCpn inh – Inhibitors of TCP-1 ring complex (TRiC) of Methanococcus maripaludis (MmCpn): qHTS; 330,000 compounds, 0.031% hits; Chaperonin Mm-Cpn (Methanococcus maripaludis); Potency, µM (doses to about 76.9 µM), for inactives: at the top dose activity, negative = inhibition, actives largely listed as inhibitors; purified Mm-Cpn ATPase, ADP Transcreener TR-FRET; AID 504842, 2011; active = well fitted inhibition curve with a large enough effect; inconclusive = small, poorly fitted or top-dose-only effect; also: potency is read from the fitted curve at half-maximal effect; % is scaled to controls: 0 for no effect and ±100 for the full control effect; nearly all actives have a fitted effect of over 80% in size
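ATPase turnover read by TR-FRET ADP competition (Eu cryptate antibody/ADP-d2, 665/590 nm): 10uM ATP final, 25nM Mm-CPN final, 30 min 37degC after 10-min compound preincubation, pH 7.4 Tris/KCl/MgCl2/DTT buffer.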
Rango complex inh – qHTS Assay for Inhibitors of Rango (Ran-regulated importin-beta cargo) - Importin beta complex formation | Importin subunit beta-1 (Homo sapiens), Q14974 | Rango CFP/YFP FRET sensor + importin beta, 45 min | Potency, µM (series often up to 92.2 µM), for the others: at the highest dose inhibition of complex formation | 340,000 compounds, 0.031% hits | AID 540263, 2011;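 also: potency is read from the fitted curve at half-maximal effect; 0% = DMSO wells and 100% = buffer wells lacking importin beta; nearly all actives have a fitted effect of over 15% in size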
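FRET biosensor Rango (snurportin 1 IBB between N-terminal EYFP and C-terminal Cerulean), 50 nM in PBS/1 mM DTT/0.02% Tween-20/0.1% BSA, preincubated 5 min RT with compound; 0.125 microM importin beta added, 45 min RT, CFP/YFP FRET ratio read.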
D3 ag – qHTS of D3 Dopamine Receptor Agonist: qHTS | AID 652048, 2013 | D(3) dopamine receptor (Homo sapiens), P35462 | D3R DiscoveRx beta-arrestin cells, luminescence, 90 min | max activation, % | 410,000 compounds, 0.58% hits; in the data active = max activation above about 30%; also: 0% is about no effect
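Cells at 1500/well, incubated overnight, then treated with pinned compounds (dopamine as control) for 90 min at 37 degrees C. DiscoveRx reagent added for 30 - 60 minutes at room temperature; luminescence read.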
Active calls of the source: *; ? = inconclusive; . = not tested or not shown; + = active, no number. Unless noted, calls follow the shape of the full dose curve.

SMILES	PTAP TSG101 blk	Rango dissoc inh	DRD3 antagonist	MmCpn inh	Rango complex inh	D3 ag
Cc1cc(C)cc(NC(=O)CSc2nc(-c3ccccc3)c3cc(F)ccc3n2)c1	.	.	.	.	.	4
CCNC(=O)N1c2ccc(OCC)cc2C(C)=CC1(C)C	-1%	2.1µM*	-29	-1%	?	0
CCOc1ccc(Nc2ccc([N+](=O)[O-])c3nonc23)cc1	-3%	-2%	-67*	-2%	?	-16
O=C1CC(c2ccccc2)CC(O)=C1C=NCc1ccccc1Cl (stereo unspecified)	-2%	-10%	-92*	0%	0%	-19
O=C(CN1C(=O)c2cccnc2Oc2ccc(Cl)cc21)N1CCOCC1	-4%	1%	-8	-2%	0%	-2
CCCc1cc(C(=O)Nc2cccc(Cl)c2)no1	-2%	4%	?	1%	?	-11
OCC1(CC2CCCCO2)CCN(Cc2nc3ccccc3[nH]2)CC1 (stereo unspecified)	-1%	?	-2	0%	?	-5
CN1Cc2cccc3c2C(Cc2ccccc2S3)C1 (stereo unspecified)	-3%	-14%	-64*	1%	-1%	-9
CCc1ccccc1NC(=O)Cn1c(=O)n(-c2ccccc2)c(=O)c2oc3ccccc3c21	.	.	.	.	.	-14
CC(Sc1ccc2nnc(-c3ccc(F)cc3)n2n1)C(=O)O (stereo unspecified)	0%	-15%	-22	-16%	-5%	-4
OC(CN1CCN(c2ccccn2)CC1)Cn1c2ccc(Cl)cc2c2cc(Cl)ccc21 (stereo unspecified)	-4%	2%	52	-12%	0%	45*
Cc1cccc(Cn2cc(C(=O)c3ccccc3)c(=O)c3cc4c(cc32)OCO4)c1	.	.	.	.	.	6
CC1(C)Cc2c(ccc3ccccc23)/C(=C/C#N)N1	-10%	3%	+	-20%	0%	-13
Cn1c(N)c(C(=O)COC(=O)c2cc(C(F)(F)F)nc3ccccc23)c(=O)n(C)c1=O	.	.	.	-3%	.	.
CN(CC(=O)NC1CCN(Cc2ccccc2)CC1)S(=O)(=O)c1ccc(Cl)cc1	-4%	-2%	?	0%	2%	-2
Cc1c(C(=O)O)oc2ccc(S(=O)(=O)N3CCCC3)cc12	-4%	-15%	40	-9%	-3%	4
COc1cc(C#Cc2ccc3cc(C(C)(C)O)oc(=O)c3c2)cc(OC)c1	-4%	-4%	70	-14%	2%	31*
CCOC(=O)c1c(N)sc2c(NC(C)=O)cccc12	2%	4%	-81*	1%	1%	0
Cc1oc(-c2ccc(F)cc2F)nc1CN1CCN(C(=O)c2ccco2)CC1	.	.	-23	.	.	-1
O=C(CCC1N=C2c3ccccc3N=C(SCc3ccccc3F)N2C1=O)NCc1ccc(F)cc1 (stereo unspecified)	.	.	.	.	.	-15
O=[N+]([O-])c1cc(/C=N\Nc2nc(-c3ccccc3)cs2)ccc1O	-4%	-4%	-9	0%	3%	2
CCOc1cccc2c1OC1(C)CC2NC(=O)N1c1cccc(F)c1 (stereo unspecified)	0%	2%	-51*	0%	-1%	5
Cc1csc(N2CCCC2c2nc3cc(C(F)(F)F)ccc3n2CCOCCO)n1 (stereo unspecified)	0%	-8%	13	.	1%	-15
Cc1cc(Cl)c(OCCCSc2nc(C)cc(=O)[nH]2)c(Br)c1	-13%	-7%	20	1%	0%	41*
Cc1ccc(C(=O)C2CCN(CC(=O)Nc3ccccc3C)CC2)cc1	-1%	12%	?	0%	0%	-15
CC(=O)N1CCc2cc(Br)cc(S(=O)(=O)N3CCN(c4cccc(C(F)(F)F)c4)CC3)c21	.	.	.	.	.	-22
